Measurements published in the supplement of paper PMC6555819.

System: PPARg:RXRa (NR concentration 180 nM, RXRa partner concentration 90 nM)
Experiment: PBM binding z-score (relative to random genomic background probes); higher = stronger binding; sequences stand for … in GC…GCGATTGACAGCGTAGAATGAAGG
Procedure, shortened: (§1)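 Antibodies against each partner of ligand-free nuclear receptor dimers (one per run) detected binding on custom Agilent 4×180K protein-binding microarrays after 1 h incubation. The double-stranded probes had 34-nt variable regions carrying direct-repeat seeds, single-nucleotide variants, half-site ablations and random human genomic background sequences. Binding z-scores, from regression-normalized fluorescence, use the random background probes as reference.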

Sequence	PBM binding z-score
CCTAGTTGGTCAGGAGGTCACACTCCGGATATGA	3.28
ACTATTAGATGACTTAGGGCAACCGATACGACGC	1.25
CGAACTAGGTCATTGACAGGACAGTGAGTAGTAA	7.21
GGAACGAGGGCATTCGAGGTGATAGCATGGCGAT	1.28
GCGACTGGGGCATCAGCAGGTTACCAGAACTTAA	0.791
CCTAGCAGGCCAACCTGGGTCACTCAAGGCTTGA	0.131
TGAATGAGGTCATAAGATCAGGGAACGTTGCAAA	6.96
GATACATGGTCAAGGCCAGAGTACGCGTATTGAT	0.872
CGTGCAAGGTCAGCAGGTCAGTGAAAGCGACGTG	4.89
TTACCAAGGTGAGCTGAGGTCATTGATCCAACTC	1.69
CAAACCAGGTCACCGGAAGGTCAAAGTCCGCATG	7.88
ACAAGCAGGCCAAGTTTGGGTCACTCAAACAAAG	0.101
TCTTGTAGATCAATAGAGGTCAAGAAAGTGCGCT	1.36
ACTCGGAGGACAAAGGTTAGAGCTACGCCAGTGA	4.75
CAAACTAGGTCACCGGAAGGTCCAAGTCCGCATG	8.9
GCGACTGGGGCATGAGCAGGTTACCATAACTTAA	1.08
ATCTCTAGGTAAAGATAGTTCAGTGCATGCAAAT	0.357
TAGCATAGGTCATTCAGGGGCCAGTATAGAAAGC	3.49
ATCGAAAGGTGGTGAGGTGAGTATACAGAAAGGC	0.668
CCTACTGGGCCATTCAGCGGTCATTGATCATATG	0.533

Sequence	PBM binding z-score
CTCGAAAGGTCGGTTGAGGAGAGTATACGGATAA	0.367
TCAGACAGGTGAAGGTAACTCACGTACGCAGTCG	0.954
TCTCGTAGATCAATAGAGGTTAAGAAAGTGCGCT	-0.218
ACCGAAAGGTCGAGGTGAGTATAGAGAAAGGGAA	3.28
TTACCAAGGTGATAGGTCGTTGATGCACGCCTTG	4.06
TCTATTAGTTGATTTGGGCAACCGAAACAGCGGA	-0.145
CAAACTAGGTCATGAGGTCAAAGTCCGCTTCCCG	9.89
CGTCCAAGGCCAAGGTCAGTGAAAGAGACTCGAA	0.804
ATCTCTAGGTAAAAGTTCAGCGAATCCCGAGGAT	8.87
ATACCAAGGTGATCGTGAGATCGTTGATACTAAC	0.447
CCTACTGGGCCACGAAAGGTCTTTGATTCAGTGA	1.84
GCTAGTAGTTGAAAGGGCAACCGAATGATTCTCG	4.19
AGTAGCAGGCCAAGTTTGGGTCACTCAAACAAAG	-0.0669
CCGACTGGGGCAAAGGTTACCAGACTCAGTACGA	10.5
ATCTCAAGGTAAAAGTTCAGTGAATCCCGAGGAT	3.54
CCTACTGGGCCACGAAAGGTTATTGATTCAGTGA	2.37
ACTTACGCGTCAACGAGGTTATAGCACGCGTATA	0.862
TCTTGTAGATCAAAGGTTAACAAAGCCGAAGCCT	8.48
TCTTGTAGATCAACAGGAGGTTAGGAAAGATCGA	-0.123
TCTATTTGTTGAAGGGCAACCGACGAGTCCGTTT	0.0466

System: PPARg:RXRa 270nM:90nM, anti-RXR (NR concentration 270 nM, RXRa partner concentration 90 nM)
Experiment: as above
Procedure, shortened: as §1

Sequence	PBM binding z-score
CCTAGTTGGTCAGGAGGTCACACTCCGGATATGA	4.03
ACTATTAGATGACTTAGGGCAACCGATACGACGC	0.22
CGAACTAGGTCATTGACAGGACAGTGAGTAGTAA	6.03
GGAACGAGGGCATTCGAGGTGATAGCATGGCGAT	0.75
GCGACTGGGGCATCAGCAGGTTACCAGAACTTAA	0.667
CCTAGCAGGCCAACCTGGGTCACTCAAGGCTTGA	0.239
TGAATGAGGTCATAAGATCAGGGAACGTTGCAAA	6.58
GATACATGGTCAAGGCCAGAGTACGCGTATTGAT	0.016
CGTGCAAGGTCAGCAGGTCAGTGAAAGCGACGTG	4.92
TTACCAAGGTGAGCTGAGGTCATTGATCCAACTC	2.46
CAAACCAGGTCACCGGAAGGTCAAAGTCCGCATG	6.92
ACAAGCAGGCCAAGTTTGGGTCACTCAAACAAAG	0.443
TCTTGTAGATCAATAGAGGTCAAGAAAGTGCGCT	3.32
ACTCGGAGGACAAAGGTTAGAGCTACGCCAGTGA	5.11
CAAACTAGGTCACCGGAAGGTCCAAGTCCGCATG	7.31
GCGACTGGGGCATGAGCAGGTTACCATAACTTAA	1.11
ATCTCTAGGTAAAGATAGTTCAGTGCATGCAAAT	0.286
TAGCATAGGTCATTCAGGGGCCAGTATAGAAAGC	4.27
ATCGAAAGGTGGTGAGGTGAGTATACAGAAAGGC	0.261
CCTACTGGGCCATTCAGCGGTCATTGATCATATG	0.538

Sequence	PBM binding z-score
CTCGAAAGGTCGGTTGAGGAGAGTATACGGATAA	1.09
TCAGACAGGTGAAGGTAACTCACGTACGCAGTCG	2.09
TCTCGTAGATCAATAGAGGTTAAGAAAGTGCGCT	1.6
ACCGAAAGGTCGAGGTGAGTATAGAGAAAGGGAA	3.78
TTACCAAGGTGATAGGTCGTTGATGCACGCCTTG	5.47
TCTATTAGTTGATTTGGGCAACCGAAACAGCGGA	1.83
CAAACTAGGTCATGAGGTCAAAGTCCGCTTCCCG	8.16
CGTCCAAGGCCAAGGTCAGTGAAAGAGACTCGAA	0.725
ATCTCTAGGTAAAAGTTCAGCGAATCCCGAGGAT	8.21
ATACCAAGGTGATCGTGAGATCGTTGATACTAAC	0.161
CCTACTGGGCCACGAAAGGTCTTTGATTCAGTGA	1.99
GCTAGTAGTTGAAAGGGCAACCGAATGATTCTCG	5.71
AGTAGCAGGCCAAGTTTGGGTCACTCAAACAAAG	0.42
CCGACTGGGGCAAAGGTTACCAGACTCAGTACGA	8.66
ATCTCAAGGTAAAAGTTCAGTGAATCCCGAGGAT	4.49
CCTACTGGGCCACGAAAGGTTATTGATTCAGTGA	2.81
ACTTACGCGTCAACGAGGTTATAGCACGCGTATA	0.282
TCTTGTAGATCAAAGGTTAACAAAGCCGAAGCCT	8.41
TCTTGTAGATCAACAGGAGGTTAGGAAAGATCGA	1.06
TCTATTTGTTGAAGGGCAACCGACGAGTCCGTTT	2.21
